# Measured values: PubChem BioAssay (EPA / NIEHS)
# Values joined by “and” are separate entries in the source; they are usually repeats but may differ in a detail not shown here. Equal values may be shown once. Inconclusive results are not listed. Some compounds were tested as several samples or in several runs, with calls that do not always agree. Active and inactive are the calls of the source. How the source made its calls: active means hit-call score of the fitted dose curve at least 0.9, where 1 is the maximum; inconclusive means response in the unintended direction; inactive means score below 0.9.
# Assays:
# [1] = molecular target: human Tropomyosin Receptor Kinase A (TRKA), NTRK1 (gene 4914) (UniProt P04629); test: NVS_ENZ_hTrkA: NovaScreen (NVS) Enzymatic Assay for human Tropomyosin Receptor Kinase A (TRKA) (AID 2283224)
# Method in brief: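 Recombinant human TrkA activity read after 1 h by fluorescence with electrophoretic mobility shift separating substrate and product. Primary screen in duplicate at 25 uM; actives were rerun in concentration-response up to 50 uM. Loss of signal versus DMSO.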
# [2] = molecular target: human Vascular Endothelial Growth Factor Receptor 1 (VEGFR1), FLT1 (gene 2321) (UniProt P17948); test: NVS_ENZ_hVEGFR1: NovaScreen (NVS) Enzymatic Assay for human Vascular Endothelial Growth Factor Receptor 1 (VEGFR1) (AID 2283226)
# Method in brief: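 Cell-free assay of recombinant human VEGFR1 kinase with substrate, measured 1 h after dosing; fluorescence with electrophoretic mobility-shift separation of substrate and product, referenced to DMSO; primary screen at 25 uM in duplicate, actives then run in concentration series.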
# [3] = molecular target: human Vascular Endothelial Growth Factor Receptor 2 (VEGFR2), KDR (gene 3791) (UniProt P35968); test: NVS_ENZ_hVEGFR2: NovaScreen (NVS) Enzymatic Assay for human Vascular Endothelial Growth Factor Receptor 2 (VEGFR2) (AID 2283230)
# Method in brief: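 Cell-free recombinant VEGFR2 kinase, fluorescent substrate with electrophoretic mobility-shift separation; read 1 h after dosing. Screened at 25 uM in duplicate, hits to concentration-response up to 50 uM; loss-of-signal versus DMSO.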
# [4] = molecular target: rat Catechol-O-Methyl Transferase (COMT), Comt (gene 24267) (UniProt P22734); test: NVS_ENZ_rCOMT: NovaScreen (NVS) Enzymatic Assay for rat Catechol-O-Methyl Transferase (COMT) (AID 2283235)
# Method in brief: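 Cell-free enzyme activity with protein extracted from rat dorsal striatum, measured by HPLC with absorbance detection. Compounds screened at 25 uM in duplicate; actives then run in concentration-response up to 50 uM, loss of signal versus DMSO.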
# [5] = molecular target: rabbit Imidazoline 2 Central (I2C), CKB (gene 100009085) (UniProt P00567); test: NVS_ENZ_rabI2C: NovaScreen (NVS) Enzymatic Assay for rabbit Imidazoline 2 Central (I2C) (AID 2283228)
# Method: NVS_ENZ_rabI2C is a biochemical, single-readout assay that uses extracted gene-proteins from Rabbit brain membranes in a tissue-based cell-free assay. Measurements were taken 1.5 hours after chemical dosing in a 48-well plate.NVS_ENZ_rabI2C is one of one assay component(s) measured or calculated from the NVS_ENZ_rabI2C assay. It is designed to make measurements of enzyme activity, a form of enzyme reporter, as detected with scintillation counting signals by Filter-based radiodetection technology.Data from the assay component NVS_ENZ_rabI2C was analyzed into 1 assay endpoint. This assay endpoint, NVS_ENZ_rabI2C, was analyzed in the positive analysis fitting direction relative to DMSO as the negative control and baseline of activity. Using a type of enzyme reporter, loss-of-signal activity can be used to understand changes in the enzymatic activity as they relate to the gene CKB. Furthermore, this assay endpoint can be referred to as a primary readout, because this assay has produced multiple assay endpoints where this one serves a enzymatic activity function. To generalize the intended target to other relatable targets, this assay endpoint is annotated to the oxidoreductase intended target family, where the subfamily is imidazoline receptor. […]
# [6] = system: bovine Angiotensin II Receptor Type 2 (AT2), gene 407157; test: NVS_GPCR_bAT2: NovaScreen (NVS) G Protein-Coupled Receptor Assay for bovine Angiotensin II Receptor Type 2 (AT2) (AID 2283240)
# Method in brief: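 Radioligand displacement on bovine cerebellar membranes, 1 hour incubation, filter-based scintillation counting; loss of signal vs DMSO. Duplicate single-point screen at 25 uM, then concentration-response to 50 uM maximum.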
# [7] = NVS_GPCR_bNPY_NonSelective: NovaScreen (NVS) G Protein-Coupled Receptor Assay for bovine Neuropeptide Y (NPY) Receptor, Non-selective Binding (AID 2283245)
# Method in brief: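 Bovine hippocampal membranes incubated 1 hour with radioligand and test chemical. Bound ligand measured by filter-based scintillation counting. Single-concentration screen at 25 uM in duplicate, then concentration-response up to 50 uM.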
# [8] = molecular target: bovine Dopamine Receptor (DR), Non-selective Binding, DRD1 (gene 281125) (UniProt Q95136); test: NVS_GPCR_bDR_NonSelective: NovaScreen (NVS) G Protein-Coupled Receptor Assay for bovine Dopamine Receptor (DR), Non-selective Binding (AID 2283241)
# Method: NVS_GPCR_bDR_NonSelective is a biochemical, single-readout assay that uses extracted gene-proteins from Bovine striatal membranes in a tissue-based cell-free assay. Measurements were taken 1 hour after chemical dosing in a 48-well plate.NVS_GPCR_bDR_NonSelective is one of one assay component(s) measured or calculated from the NVS_GPCR_bDR_NonSelective assay. It is designed to make measurements of radioligand binding, a form of binding reporter, as detected with scintillation counting signals by Filter-based radiodetection technology.Data from the assay component NVS_GPCR_bDR_NonSelective was analyzed into 1 assay endpoint. This assay endpoint, NVS_GPCR_bDR_NonSelective, was analyzed in the positive analysis fitting direction relative to DMSO as the negative control and baseline of activity. Using a type of binding reporter, loss-of-signal activity can be used to understand changes in the binding as they relate to the gene DRD1. Furthermore, this assay endpoint can be referred to as a primary readout, because the performed assay has only produced 1 assay endpoint. To generalize the intended target to other relatable targets, this assay endpoint is annotated to the gpcr intended target family, where the subfamily is rhodopsin-like receptor. […]
# Sequence of human Vascular Endothelial Growth Factor Receptor 1 (VEGFR1), FLT1 (gene 2321) (P17948 whole entry, looked up): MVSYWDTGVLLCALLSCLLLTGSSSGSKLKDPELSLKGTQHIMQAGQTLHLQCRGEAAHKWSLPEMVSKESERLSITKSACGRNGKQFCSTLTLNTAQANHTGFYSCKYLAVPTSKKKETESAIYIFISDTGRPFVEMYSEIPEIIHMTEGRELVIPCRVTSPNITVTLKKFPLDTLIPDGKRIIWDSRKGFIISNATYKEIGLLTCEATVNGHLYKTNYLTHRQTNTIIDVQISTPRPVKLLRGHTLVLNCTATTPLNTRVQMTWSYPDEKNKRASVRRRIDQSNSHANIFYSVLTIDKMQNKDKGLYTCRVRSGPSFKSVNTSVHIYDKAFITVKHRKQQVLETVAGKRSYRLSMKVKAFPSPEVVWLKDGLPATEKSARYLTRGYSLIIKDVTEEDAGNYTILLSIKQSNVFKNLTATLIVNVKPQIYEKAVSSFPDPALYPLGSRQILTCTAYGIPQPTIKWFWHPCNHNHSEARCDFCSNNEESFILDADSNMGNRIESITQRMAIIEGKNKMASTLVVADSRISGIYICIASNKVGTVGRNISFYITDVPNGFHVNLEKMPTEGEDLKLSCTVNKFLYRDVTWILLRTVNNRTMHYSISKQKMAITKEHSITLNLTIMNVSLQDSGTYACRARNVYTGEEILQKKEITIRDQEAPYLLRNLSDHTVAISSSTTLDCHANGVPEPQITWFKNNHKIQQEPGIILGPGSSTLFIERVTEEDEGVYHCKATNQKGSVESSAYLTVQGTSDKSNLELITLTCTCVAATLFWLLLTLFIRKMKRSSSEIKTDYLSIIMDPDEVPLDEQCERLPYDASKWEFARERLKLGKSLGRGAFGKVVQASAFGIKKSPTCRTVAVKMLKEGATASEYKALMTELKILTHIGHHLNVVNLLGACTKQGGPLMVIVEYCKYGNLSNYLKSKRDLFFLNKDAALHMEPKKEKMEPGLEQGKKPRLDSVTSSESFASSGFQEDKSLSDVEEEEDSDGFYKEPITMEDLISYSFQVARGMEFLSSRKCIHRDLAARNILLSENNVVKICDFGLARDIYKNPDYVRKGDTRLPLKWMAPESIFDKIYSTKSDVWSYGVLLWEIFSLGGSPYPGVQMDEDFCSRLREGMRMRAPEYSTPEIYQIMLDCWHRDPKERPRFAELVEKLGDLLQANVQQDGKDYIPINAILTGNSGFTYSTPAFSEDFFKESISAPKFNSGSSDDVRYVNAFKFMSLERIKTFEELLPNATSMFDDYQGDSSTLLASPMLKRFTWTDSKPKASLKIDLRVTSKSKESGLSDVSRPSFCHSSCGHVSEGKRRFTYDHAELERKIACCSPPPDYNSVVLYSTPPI
# Sequence of human Vascular Endothelial Growth Factor Receptor 2 (VEGFR2), KDR (gene 3791) (P35968 whole entry, looked up): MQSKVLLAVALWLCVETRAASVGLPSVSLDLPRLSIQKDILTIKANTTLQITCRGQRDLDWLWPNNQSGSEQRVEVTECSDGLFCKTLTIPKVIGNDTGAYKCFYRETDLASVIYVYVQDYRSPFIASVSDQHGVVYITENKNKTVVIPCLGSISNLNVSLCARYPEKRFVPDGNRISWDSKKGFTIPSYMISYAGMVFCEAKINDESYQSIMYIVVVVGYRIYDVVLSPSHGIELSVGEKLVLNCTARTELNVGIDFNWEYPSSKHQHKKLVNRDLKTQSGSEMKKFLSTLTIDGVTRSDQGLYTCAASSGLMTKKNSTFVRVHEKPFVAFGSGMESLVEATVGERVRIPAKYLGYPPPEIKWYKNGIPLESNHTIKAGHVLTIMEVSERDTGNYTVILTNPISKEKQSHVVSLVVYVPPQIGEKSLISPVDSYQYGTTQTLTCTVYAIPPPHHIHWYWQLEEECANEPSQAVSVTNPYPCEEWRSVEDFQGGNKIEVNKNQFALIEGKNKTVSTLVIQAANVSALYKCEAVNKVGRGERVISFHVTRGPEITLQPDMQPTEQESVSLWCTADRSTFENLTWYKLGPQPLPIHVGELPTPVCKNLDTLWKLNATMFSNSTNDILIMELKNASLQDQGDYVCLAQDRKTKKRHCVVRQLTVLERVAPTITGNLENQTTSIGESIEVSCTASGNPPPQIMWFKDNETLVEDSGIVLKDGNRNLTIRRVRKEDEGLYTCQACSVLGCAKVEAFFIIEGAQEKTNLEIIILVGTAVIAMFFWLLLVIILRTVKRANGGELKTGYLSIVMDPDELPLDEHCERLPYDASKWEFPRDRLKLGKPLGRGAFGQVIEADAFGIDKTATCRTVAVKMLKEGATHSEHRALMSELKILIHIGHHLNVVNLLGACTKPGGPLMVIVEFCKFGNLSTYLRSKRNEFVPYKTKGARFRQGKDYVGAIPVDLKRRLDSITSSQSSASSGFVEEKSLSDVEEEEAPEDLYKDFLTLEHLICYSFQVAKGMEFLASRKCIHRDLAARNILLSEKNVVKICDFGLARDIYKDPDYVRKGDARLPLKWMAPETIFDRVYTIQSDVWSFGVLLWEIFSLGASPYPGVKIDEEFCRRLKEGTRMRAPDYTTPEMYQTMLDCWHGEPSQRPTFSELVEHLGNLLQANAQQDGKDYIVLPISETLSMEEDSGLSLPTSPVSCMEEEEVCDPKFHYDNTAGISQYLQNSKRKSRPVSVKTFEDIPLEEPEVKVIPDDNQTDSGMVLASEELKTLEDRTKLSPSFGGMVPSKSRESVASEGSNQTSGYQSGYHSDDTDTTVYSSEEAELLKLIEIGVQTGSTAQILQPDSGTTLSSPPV
# Sequence of bovine Dopamine Receptor (DR), Non-selective Binding, DRD1 (gene 281125) (Q95136 whole entry, looked up): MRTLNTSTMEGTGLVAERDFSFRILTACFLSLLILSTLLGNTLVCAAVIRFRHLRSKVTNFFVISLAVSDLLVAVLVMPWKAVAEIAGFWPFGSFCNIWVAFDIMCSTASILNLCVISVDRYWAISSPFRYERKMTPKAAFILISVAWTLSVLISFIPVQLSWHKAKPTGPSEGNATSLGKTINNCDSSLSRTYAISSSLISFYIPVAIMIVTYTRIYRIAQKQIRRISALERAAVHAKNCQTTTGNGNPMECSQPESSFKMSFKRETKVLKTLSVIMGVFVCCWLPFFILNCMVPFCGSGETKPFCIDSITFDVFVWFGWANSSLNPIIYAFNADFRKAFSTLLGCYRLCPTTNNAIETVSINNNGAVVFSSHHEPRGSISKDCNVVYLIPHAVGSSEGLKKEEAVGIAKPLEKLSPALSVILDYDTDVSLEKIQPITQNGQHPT
# Sequence of rat Catechol-O-Methyl Transferase (COMT), Comt (gene 24267) (P22734 whole entry, looked up): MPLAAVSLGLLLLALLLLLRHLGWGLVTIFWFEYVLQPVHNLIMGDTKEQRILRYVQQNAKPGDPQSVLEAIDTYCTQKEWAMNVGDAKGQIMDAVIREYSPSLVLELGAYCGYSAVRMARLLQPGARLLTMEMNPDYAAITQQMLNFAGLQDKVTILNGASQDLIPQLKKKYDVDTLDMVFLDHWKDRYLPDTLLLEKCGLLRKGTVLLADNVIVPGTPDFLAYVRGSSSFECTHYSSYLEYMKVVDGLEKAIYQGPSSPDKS
# Sequence of rabbit Imidazoline 2 Central (I2C), CKB (gene 100009085) (P00567 whole entry, looked up): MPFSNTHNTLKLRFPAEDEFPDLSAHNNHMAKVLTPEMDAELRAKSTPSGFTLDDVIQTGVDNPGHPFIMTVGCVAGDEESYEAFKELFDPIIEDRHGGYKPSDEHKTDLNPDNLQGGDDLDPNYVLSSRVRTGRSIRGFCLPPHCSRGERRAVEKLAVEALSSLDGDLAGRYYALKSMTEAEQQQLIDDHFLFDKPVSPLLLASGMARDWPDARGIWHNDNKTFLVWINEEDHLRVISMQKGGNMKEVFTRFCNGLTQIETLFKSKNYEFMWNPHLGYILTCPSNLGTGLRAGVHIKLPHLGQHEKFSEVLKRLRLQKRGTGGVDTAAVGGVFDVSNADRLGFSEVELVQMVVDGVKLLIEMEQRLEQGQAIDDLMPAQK
# Sequence of human Tropomyosin Receptor Kinase A (TRKA), NTRK1 (gene 4914) (P04629 whole entry, looked up): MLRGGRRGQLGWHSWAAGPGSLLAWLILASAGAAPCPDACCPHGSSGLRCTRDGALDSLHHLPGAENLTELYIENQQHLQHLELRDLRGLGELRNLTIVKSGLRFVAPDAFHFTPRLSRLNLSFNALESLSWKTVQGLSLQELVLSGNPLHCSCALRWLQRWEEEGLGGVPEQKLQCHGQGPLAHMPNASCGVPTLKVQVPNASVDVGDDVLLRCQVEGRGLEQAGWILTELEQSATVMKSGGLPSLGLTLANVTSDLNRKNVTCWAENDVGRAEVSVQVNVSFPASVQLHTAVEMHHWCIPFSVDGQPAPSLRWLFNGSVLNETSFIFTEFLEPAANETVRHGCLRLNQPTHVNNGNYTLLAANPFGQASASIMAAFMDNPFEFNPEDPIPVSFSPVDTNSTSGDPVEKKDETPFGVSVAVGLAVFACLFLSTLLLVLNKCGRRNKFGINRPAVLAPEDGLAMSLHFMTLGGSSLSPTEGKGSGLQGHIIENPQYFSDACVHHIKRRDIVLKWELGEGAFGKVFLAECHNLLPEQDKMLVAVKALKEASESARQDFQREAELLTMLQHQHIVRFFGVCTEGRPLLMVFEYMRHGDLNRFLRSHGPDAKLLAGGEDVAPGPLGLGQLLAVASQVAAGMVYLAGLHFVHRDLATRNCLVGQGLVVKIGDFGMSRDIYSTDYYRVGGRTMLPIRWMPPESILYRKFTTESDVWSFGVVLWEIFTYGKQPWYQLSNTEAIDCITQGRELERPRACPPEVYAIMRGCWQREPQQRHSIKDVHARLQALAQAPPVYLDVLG
structure (smiles),measurement,setting,value
CN(C)[C@@H]1C(=O)C(C(N)=O)=C(O)[C@@]2(O)C(=O)C3=C(O)c4c(O)cccc4[C@@](C)(O)[C@H]3[C@H](O)[C@@H]12,AC50,[1],17.8 µM (active)
same,AC50,[2],3.49 µM (active)
same,outcome,[2],inactive
same,AC50,[3],12.3 µM (active) and 18.2 µM (active)
same,outcome,[3],inactive
same,AC50,[4],3.33 µM (active) and 1.72 µM (active)
CCOP(=S)(OCC)SCCSCC,outcome,[2],inactive
CCC(=O)Nc1ccc(Cl)c(Cl)c1,AC50,[5],15.7 µM (active)
C#CC(C)(C)NC(=O)c1cc(Cl)cc(Cl)c1,outcome,[5],inactive
CC[C@H](C)[C@H]1O[C@]2(C=C[C@@H]1C)C[C@@H]1C[C@@H](C/C=C(\C)[C@@H](O[C@H]3C[C@H](OC)[C@@H](O[C@H]4C[C@H](OC)[C@@H](NC)[C@H](C)O4)[C@H](C)O3)[C@@H](C)/C=C/C=C3\CO[C@@H]4[C@H](O)C(C)=C[C@@H](C(=O)O1)[C@]34O)O2,outcome,[3],inactive
same,outcome,[6],inactive
same,AC50,[7],20.6 µM (active)
CON=C(C(=O)OC)c1ccccc1CON=C(C)c1cccc(C(F)(F)F)c1,outcome,[6],inactive
CCCCOC(=O)c1ccccc1C(=O)O,outcome,[8],inactive
CCOP(=S)(OCC)Oc1ccc([N+](=O)[O-])cc1,outcome,[8],inactive
COP(=O)(OC)OC(Br)C(Cl)(Cl)Br (stereo unspecified),outcome,[7],inactive
